According to PubChem BioAssay (NCATS):
Results filed as inconclusive are left out. Active and inactive are the calls of the source. Calls come from the whole dose curve; as a rule, active = well fitted curve in the direction sought with a large enough effect; inconclusive = small, poorly fitted or top-dose-only effect, or another doubt; inactive = no such curve, though single readings can be large; an effect the other way counts as inactive or inconclusive.

Key:
[1] = qHTS of pediatric cancer cell lines to identify multiple opportunities for drug repurposing: Primary screen for SK-N-SH cells (AID 1347098); note: nearly all actives have a fitted effect of over 65% in size; note: potency is the fitted concentration of half-maximal effect
Summary of the method: (§1)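 Cells (500-1,000/well) rested 5 h, then received compounds for 48 h; metabolically active cells were measured by CellTiter-Glo luminescence. Final concentrations spanned up to 46 µM (MIPE, 11-point) or 0.59 nM-46 µM (NPC, 8-point) in primary screens, 11-point in follow-ups.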

[2] = qHTS of pediatric cancer cell lines to identify multiple opportunities for drug repurposing: Primary screen for NB1643 cells (AID 1347099); note: nearly all actives have a fitted effect of over 50% in size; note: potency is the fitted concentration of half-maximal effect
Summary of the method: (§2)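 Phenotypic viability qHTS, 48 h compound exposure, CellTiter-Glo luminescence read-out; multi-concentration dosing so that potency and efficacy derive directly from the primary screen's curves.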

[3] = qHTS of pediatric cancer cell lines to identify multiple opportunities for drug repurposing: Primary screen for LAN-5 cells (AID 1347100); note: potency is the fitted concentration of half-maximal effect
Summary of the method: (§3)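 Viability after 48 h compound treatment at 37C, 500-1,000 cells/well, read as ATP luminescence with CellTiter-Glo. Primary screens used 11-point (MIPE, 0.78 nM-46 µM) or 8-point (NPC, 0.59 nM-46 µM) final concentrations; follow-up screens used 11-point dilutions.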

[4] = qHTS of pediatric cancer cell lines to identify multiple opportunities for drug repurposing: Primary screen for BT-12 cells (AID 1347101); note: nearly all actives have a fitted effect of over 25% in size; note: potency is the fitted concentration of half-maximal effect
Summary of the method: as §1

[5] = qHTS of pediatric cancer cell lines to identify multiple opportunities for drug repurposing: Primary screen for Rh18 cells (AID 1347102); note: nearly all actives have a fitted effect of over 65% in size
Summary of the method: as §3

[6] = qHTS of pediatric cancer cell lines to identify multiple opportunities for drug repurposing: Primary screen for RD cells (AID 1347104); note: nearly all actives have a fitted effect of over 55% in size; note: potency is the fitted concentration of half-maximal effect
Summary of the method: as §2

[7] = qHTS of pediatric cancer cell lines to identify multiple opportunities for drug repurposing: Primary screen for MG 63 (6-TG R) cells (AID 1347105); note: nearly all actives have a fitted effect of over 50% in size
Summary of the method: as §2

[8] = qHTS of pediatric cancer cell lines to identify multiple opportunities for drug repurposing: Primary screen for control Hh wild type fibroblast cells (AID 1347106);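 note: series mostly up to about 46 µM; a drop in luminescence marks cytotoxicity and a rise apparent proliferation; nearly all actives have a fitted effect of over 55% in size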
Summary of the method: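 Cells (500-1,000/well) in growth media were settled 5 h at 37 degrees C, then given compounds for 48 h. Viability was read as CellTiter-Glo luminescence. Primary runs used MIPE at 11 points (0.78 nM-46 µM) and NPC at 8 points (0.59 nM-46 µM); follow-ups used 11 points.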

[9] = qHTS of pediatric cancer cell lines to identify multiple opportunities for drug repurposing: Primary screen for Rh30 cells (AID 1347107); note: series mostly up to about 46 µM; nearly all actives have a fitted effect of over 75% in size
Summary of the method: as §3

[10] = qHTS of pediatric cancer cell lines to identify multiple opportunities for drug repurposing: Primary screen for Rh41 cells (AID 1347108);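 note: series mostly up to about 46 µM; luminescence drop marks cytotoxic hits; nearly all actives have a fitted effect of over 70% in size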
Summary of the method: as §2

[11] = qHTS of pediatric cancer cell lines to identify multiple opportunities for drug repurposing: Confirmatory screen for NB1643 cells (AID 1347109); note: nearly all actives have a fitted effect of over 45% in size
Summary of the method: as §3

[12] = qHTS of pediatric cancer cell lines to identify multiple opportunities for drug repurposing: Confirmatory screen for A673 cells (AID 1347110); note: potency is the fitted concentration of half-maximal effect; nearly all actives have a fitted effect of over 65% in size
Summary of the method: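 qHTS titration format: primary MIPE 0.78 nM-46 µM (11 pts), NPC 0.59 nM-46 µM; confirmation 11 pts. 48 h, CTG luminescence.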

[13] = qHTS of pediatric cancer cell lines to identify multiple opportunities for drug repurposing: Confirmatory screen for SK-N-MC cells (AID 1347111);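 note: cells exposed to compound for 48 h before the readout; nearly all actives have a fitted effect of over 70% in size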
Summary of the method: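 SK-N-MC cells at 500-1,000 cells/well in growth media were pre-incubated 5 h, then exposed to compounds at 11-point dilutions for 48 h at 37 degrees C, 5% CO2. Viability was read as CellTiter-Glo luminescence.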

[14] = qHTS of pediatric cancer cell lines to identify multiple opportunities for drug repurposing: Confirmatory screen for BT-12 cells (AID 1347112); note: nearly all actives have a fitted effect of over 55% in size
Summary of the method: as §3

[15] = qHTS of pediatric cancer cell lines to identify multiple opportunities for drug repurposing: Confirmatory screen for NB-EBc1 cells (AID 1347115); note: nearly all actives have a fitted effect of over 45% in size
Summary of the method: as §3

[16] = qHTS of pediatric cancer cell lines to identify multiple opportunities for drug repurposing: Confirmatory screen for SJ-GBM2 cells (AID 1347116); note: nearly all actives have a fitted effect of over 60% in size
Summary of the method: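 Viability measured as metabolically active cells via CellTiter-Glo luminescence following 48 hours of compound exposure, 11-point dilutions in confirmatory testing. 500-1,000 cells/well plated 5 hours before dosing; controls were DMSO and 2.3 µM bortezomib.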

[17] = qHTS of pediatric cancer cell lines to identify multiple opportunities for drug repurposing: Confirmatory screen for BT-37 cells (AID 1347117); note: nearly all actives have a fitted effect of over 55% in size
Summary of the method: as §3

[18] = qHTS of pediatric cancer cell lines to identify multiple opportunities for drug repurposing: Primary screen for OHS-50 cells (AID 1347103); note: nearly all actives have a fitted effect of over 40% in size; note: potency is the fitted concentration of half-maximal effect
Summary of the method: as §1

Measured: Potency

CC(C)(C)CC(=O)OCC(=O)[C@@]1(O)CC[C@H]2[C@@H]3CCC4=CC(=O)C=C[C@]4(C)[C@H]3[C@@H](O)C[C@@]21C
active: [12] 2.33 µM
not listed: [18]
inactive: all other assays above

O=C(C1CCCCC1)N1CC(=O)N2CCCc3ccccc3C2C1 (stereo not given)
not listed: [11] | [12] | [13] | [14] | [15] | [16] | [17]
inactive: all other assays above

CN1C(=O)CC(C)(c2ccccc2)C1=O (stereo not given)
not listed: [11] | [12] | [13] | [14] | [15] | [16] | [17]
inactive: all other assays above

CC(=O)N(CC(=O)N(C)C)c1ccccc1
not listed: [11] | [12] | [13] | [14] | [15] | [16] | [17]
inactive: all other assays above

O=C(O)CCCC[C@@H]1SC[C@@H]2NC(=O)N[C@@H]21
not listed: [11] | [12] | [13] | [14] | [15] | [16] | [17]
inactive: all other assays above

CC(C)(C)C(O)/C=C/c1ccc2c(c1)OCO2 (stereo not given)
inactive: [1] | [2] | [3] | [4] | [5] | [6] | [7] | [8] | [9]

CC[C@@H]([C@H](C)O)n1ncn(-c2ccc(N3CCN(c4ccc(OC[C@@H]5CO[C@@](Cn6cncn6)(c6ccc(F)cc6F)C5)cc4)CC3)cc2)c1=O
active: [18] 13.8 µM
inactive: [1] | [5] | [8] | [9]

CC(C)(C)c1cc(C=O)cc(C(C)(C)C)c1O
inactive: [1] | [2] | [4] | [5] | [18] | [6] | [7] | [8] | [9] | [10]

Nc1ncnc2nc[nH]c12
inactive: [2] | [3] | [4] | [5] | [18] | [6] | [7] | [8] | [9]

O=C(O)[C@H](O)[C@@H](O)[C@H](O[C@@H]1O[C@H](CO)[C@H](O)[C@H](O)[C@H]1O)[C@H](O)CO
inactive: [1] | [3] | [4] | [6] | [7] | [8] | [9] | [10]

C/C=C(/C(=C/C)c1ccc(OC(C)=O)cc1)c1ccc(OC(C)=O)cc1
inactive: [1] | [4] | [5] | [6] | [8] | [9] | [10]

CC(C(=O)O)c1ccc(/C=C2\CCCCC2=O)cc1 (stereo not given)
inactive: [1] | [2] | [3] | [4] | [6] | [7] | [9] | [10]

CCOC(=O)N1CCC(Nc2ccc(Cl)cc2N)CC1
inactive: [6] | [7] | [8] | [9]
active: [1] 19.4 µM | [2] 8.41 µM | [3] 2.66 µM | [4] 4.9 µM

COc1cc2nc(Cl)nc(N)c2cc1OC
inactive: [1] | [2] | [3] | [5] | [18] | [6] | [7] | [8] | [9] | [10]

CCCCCC(=O)O[C@]1(C(C)=O)CC[C@H]2[C@@H]3CCC4=CC(=O)CC[C@]4(C)[C@H]3CC[C@@]21C
inactive: [7] | [8] | [9]
active: [1] 24.4 µM | [2] 18.8 µM | [3] 26.6 µM | [4] 27.6 µM | [18] 15.5 µM

C=CCNc1nc(NCC=C)nc(N2CCN(C(c3ccc(F)cc3)c3ccc(F)cc3)CC2)n1
inactive: [1] | [2] | [3] | [8] | [9] | [10]

O=C(Nc1ccc(Cl)cc1)Nc1ccc(Cl)c(Cl)c1
active: [1] 12.2 µM | [18] 24.6 µM | [6] 23.7 µM

COC(=O)C1=C(C)NC(C)=C(C(=O)OCCc2ccc(N3CCN(C(c4ccccc4)c4ccccc4)CC3)cc2)C1c1cccc([N+](=O)[O-])c1 (stereo not given)
inactive: [1] | [2] | [3] | [5] | [18] | [6] | [8] | [9]
